Our source for the potentiation values is PubChem BioAssay AID504651 (National Center for Advancing Translational Sciences (NCATS), 2011).

SMILES strings stand for the structures. The whole screen tested about 360,000 compounds, of which about 130 (0.036%) were called active. Only a selection was taken, and actives are over-represented in it overall. Values without a mark were called inactive. Cut-off read from the data, not from the text of the source: active = potentiation above about 30%; inactive = the rest.

D(1A) dopamine receptor (Homo sapiens), sequence (P21728 whole entry, looked up): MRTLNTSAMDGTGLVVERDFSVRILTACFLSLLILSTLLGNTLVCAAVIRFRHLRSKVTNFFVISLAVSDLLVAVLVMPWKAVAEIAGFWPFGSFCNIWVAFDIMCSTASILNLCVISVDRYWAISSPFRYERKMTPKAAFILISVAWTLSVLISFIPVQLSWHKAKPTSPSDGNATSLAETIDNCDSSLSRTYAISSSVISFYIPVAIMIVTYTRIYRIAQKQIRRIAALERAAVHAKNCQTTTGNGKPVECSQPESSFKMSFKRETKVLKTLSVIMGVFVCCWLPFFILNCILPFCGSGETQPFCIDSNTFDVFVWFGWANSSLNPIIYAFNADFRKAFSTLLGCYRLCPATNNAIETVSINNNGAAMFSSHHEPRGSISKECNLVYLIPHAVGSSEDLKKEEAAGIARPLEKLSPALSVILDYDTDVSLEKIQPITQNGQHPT

This test concerns the target D(1A) dopamine receptor (Homo sapiens) (UniProt P21728). The test can be described thus: Potentiators of Human D1 Dopamine Receptor: qHTS. Note: 0% is about no effect. Particulars: HEK293 TREx D1 cells, calcium flux, dopamine EC20 potentiation; at 10 µM; stronger effect = higher value. The source says: Dopamine receptors (DARs) are involved in the etiology and/or therapy of a number of neuropsychiatric and endocrine disorders. For instance, all receptor-based antiparkinsonian drugs work via stimulating the D1 DAR subtype whereas all FDA-approved antipsychotic agents are antagonists of this receptor. […] There are three different types of allosteric modulators that we are seeking, two of which will stimulate or augment receptor signaling, allosteric agonists and potentiators, while the third, allosteric antagonists, will attenuate receptor signaling. The present primary screening assay measures compound potentiation of an EC20 dopamine response by tracking calcium flux in a […], inducible Hek293 Trex D1 cell line.
NIH Chemical Genomics Center [NCGC]
NIH Molecular Libraries Probe Centers Network [MLPCN]
Assay Submitter (PI): David Sibley
Freshly passaged cells are plated in 1536 well black, clear bottom plates at a density of 4000 cells/well in 3 ul of complete media containing 1x tetracycline inducer. After an overnight incubation at 30 C in 5% CO2, cells are loaded with 2 ul of the no wash Calcium Assay Kit (ABD Bioquest) and incubated at room temperature for 30 to 90 minutes. A 10 cycle (1 second/cycle) baseline measurement is taken and then the FDSS online 1536 pintool delivers 23 nl of compound library (as well as dopamine controls) to the plate. The plate is measured for kinetically at 1 cycle/sec for 180 seconds and is considered to be the agonist portion of the assay (eg, compounds which activate a positive calcium response during this portion are flagged as potential agonists). Following the 180 second read, 1 ul of an EC20 of dopamine is delivered by an onboard pipette head. Measurements are taken kinetically for an additional 180 seconds.
As for `O=C(CCCn1c(=O)c2cccn2c2cccnc21)NCc1ccc(F)cc1`, the potentiation was -4.5%.

Turning to `COc1ccc([N+](=O)[O-])cc1C1NN=C(c2cccc3ccccc23)S1` (centres undefined), the potentiation is 0.861%.

Regarding `O=C(CSc1nc2nccnc2c(=O)n1CCc1c[nH]c2ccccc12)Nc1ccccc1F`, the potentiation is -3.65%.

Regarding `Cc1ccc(S(=O)(=O)NC(N)=NCCC[C@@H](NC(=O)CNC(=O)c2ccccc2)C(=O)Nc2cc(C(F)(F)F)ccc2Cl)cc1`, the potentiation is 5.3%.

In the case of `O=C(CNC(=O)c1ccc(Cl)cc1Cl)OC(C(=O)Nc1cc(C(F)(F)F)ccc1Cl)c1ccccc1` (centres undefined), the potentiation was -4%.

As for `Cc1cc(C)cc(NC(=O)c2cnc3sc(N4CCCC4)nn3c2=O)c1`, the potentiation is -4.45%.

Take `CC(C)c1ccc(NC(=O)Cn2nnc(C(=O)NCCc3ccccc3)c2N)cc1`: the potentiation was -1.7%.

Turning to `O=C(NCC12CC3CC(CC(C3)C1)C2)c1cc2nc(-c3ccccc3)cc(C(F)(F)F)n2n1`, the potentiation was 0.55%.

In the case of `COc1ccc(CCNS(=O)(=O)c2cc(-c3cc(C)no3)ccc2C)cc1OC`, the potentiation was -4.9%.

In the case of `COc1ccc(S(=O)(=O)Nc2cccc3cccnc23)c(N)c1`, the potentiation is -3.75%.

Turning to `CN1C(=O)/C(=C\c2ccc(-c3ccccc3)o2)SC1=S`, the potentiation was 39.7% (active).

For the molecule `COc1ccc(Cl)cc1NC(=O)CCn1c(=O)c2cccn2c2ccccc21`, the potentiation was -4.3%.

For the molecule `CC(C)Cn1c(=O)c2ccccc2n2c(CCC(=O)N3CCN(c4cccc(Cl)c4)CC3)nnc12`, the potentiation was -1.35%.

As to `O=C(c1ccc2c(c1)N(Cc1ccc(Cl)cc1)C(=O)c1ccccc1S2(=O)=O)N1CCCCC1`, the potentiation is -1.9%.

With `CCc1ccccc1NC(=O)CSc1nnc(-c2ccccc2)c(-c2ccccc2)n1`, the potentiation is 1%.

In the case of `CC(=O)c1ccc(NC(=O)CSc2nnc(NC(=O)Nc3ccccc3)s2)cc1`, the potentiation is 4.75%.

As for `CCOc1ccc(C2C3=C(CCCC3=O)N(CC(=O)O)C3=C2C(=O)CCC3)cc1`, the potentiation is 36% (active).

For the molecule `O=S(=O)(c1ccc2nc(NCc3ccccc3Cl)ccc2c1)N1CCCCC1`, the potentiation is -5.55%.

Take `CCc1nn(CC(=O)NCC(C)c2ccccc2)c(=O)c2cc3occc3n12` (centres undefined): the potentiation is -5.55%.

For the molecule `O=C(CS(=O)(=O)c1cccc2nsnc12)N1CCN(c2cccc(Cl)c2)CC1`, the potentiation is 0.15%.

With `Cc1ccc(Cn2c(C)c3cnn(CC(=O)NCc4ccccc4)c(=O)c3c2C)cc1`, the potentiation was -1.5%.

As to `Cc1ccc(O)c(NC(=O)CCS(=O)(=O)c2nc(-c3ccc4c(c3)OCO4)cc(C(F)(F)F)n2)c1`, the potentiation was -1.35%.

`CCc1cc2c(cc3c(=O)n(CC(=O)N4CCN(c5cc(Cl)ccc5C)CC4)ncn32)s1`: the potentiation was -2.7%.

Consider `COc1ccc(-n2ccn(CC(=O)Nc3ccc(C)c(C)c3)c(=O)c2=O)cc1OC`, for which the potentiation was -0.8%.

For `Nn1c(SCC(=O)NC2CCCC2)nnc1-c1ccccc1F`, the potentiation is -7.1%.

In the case of `COc1ccccc1CNCc1ccc(C(=O)O)s1`, the potentiation is -0.25%.

In the case of `CCN1C(=O)c2ccccc2S(=O)c2ccc(C(=O)NCc3ccc(F)cc3)cc21` (centres undefined), the potentiation is 3%.

For `Cc1ccc(-c2nc(SCc3ccc(Br)cc3)n3[nH]c(=O)cc3n2)cc1`, the potentiation was -0.15%.

As to `COc1ccccc1-c1cc(C(F)(F)F)nc(S(=O)(=O)CCCC(=O)Nc2ccc(F)cc2F)n1`, the potentiation was -0.1%.

Take `NS(=O)(=O)c1ccc(-c2ccc(/C=C3\SC(=O)NC3=O)o2)cc1`: the potentiation was 0.85%.

`Cc1oc2ncnc(N3CCOCC3)c2c1C(=O)NCCc1ccccc1`: the potentiation was 2.6%.

As for `N#Cc1nc(Nc2cccc(Cl)c2)nc(NC2CCCC2)n1`, the potentiation was -2.6%.

For `COC(=O)c1ccc(C2C(C(=O)Nc3ccccc3)=C(C)Nc3nc4ccccc4n32)cc1` (centres undefined), the potentiation is -1.75%.

For `COc1cc2c(cc1OC)C(c1cccc([N+](=O)[O-])c1)=NCC2`, the potentiation was -1.3%.

Consider `O=C(Nc1nc2c(s1)CCCC2)c1ccccc1F`, for which the potentiation was 0.5%.

`O=C(NCCc1ccccc1)c1ccc2c(c1)N(Cc1ccc(F)cc1)C(=O)c1ccccc1S2(=O)=O`: the potentiation was 2.25%.

For the molecule `COc1ccccc1N1CCN(C(CNC(=O)C(=O)NCc2ccc(C)cc2)c2cccnc2)CC1` (centres undefined), the potentiation is 3.55%.

Take `O=c1n(Cc2cccc(C(F)(F)F)c2)c2ccccc2c2nc(-c3ccccc3)nn12`: the potentiation is 0.85%.

As to `O=C(COc1ccccc1)NCc1ccc2c(c1)CCN2C(=O)c1ccc(F)cc1`, the potentiation is -2.1%.

`Cc1c(-c2nc(-c3ccc4c(c3)OCO4)no2)nnn1-c1ccc(Br)cc1F`: the potentiation is -2.8%.

Turning to `COc1ccc(OC)c(-c2nc(C(N)=O)c3c(n2)n(-c2ccc4c(c2)OCO4)c(=O)n3C)c1`, the potentiation was 0.75%.

For `COc1cc(OC)cc(C(=O)N[C@H](C(=O)OCC(=O)NC(C)c2ccccc2)C(C)C)c1` (some centres undefined), the potentiation was 36.6% (active).

As for `O=[S+]([O-])(c1ccc2c(c1)OCCO2)N1CCN([S+](=O)([O-])c2c(Cl)cc(Cl)cc2Br)CC1`, the potentiation is -3.2%.

Take `O=S(=O)(c1ccccc1)c1nc(-c2ccc(Cl)cc2Cl)oc1N1CCCCC1`: the potentiation was -2.95%.

Regarding `CCOc1ccccc1C(=O)NC1(C(F)(F)F)NC(=O)N(CCc2ccc(OC)c(OC)c2)C1=O` (centres undefined), the potentiation was -3.95%.

Take `CCOc1cccc(CNC(=O)c2ccc(N3CCCC3)c(NC(=O)Nc3ccccc3CC)c2)c1`: the potentiation was -0.4%.

As to `CCOc1ccccc1NC(=O)Cn1c(=O)n(-c2cccc(C)c2)c(=O)c2c1c1cc(OC)ccc1n2C`, the potentiation is 3.65%.

For the molecule `CCn1c2ccccc2c2nnc(SCC(=O)O)nc21`, the potentiation is -1.3%.

For the molecule `CCOc1ccccc1NC(=O)COc1ccc(S(=O)(=O)N2CCCC2)cc1`, the potentiation was -4.6%.

Consider `O=C(NCc1nnc(C(=O)Nc2ccc(C(F)(F)F)cc2Cl)o1)c1ccccc1`, for which the potentiation was -8.2%.

With `O=C(CCSCc1ccccc1F)N1CCN(c2ccc(Cl)cc2)CC1`, the potentiation was -0.6%.

For the molecule `CCOC(=O)C1CCCN(C(=O)c2ccc3c(c2)sc2nc(-c4ccc(CC)cc4)cn23)C1` (centres undefined), the potentiation is -1.95%.

For `O=C(CC1N=C2c3ccccc3N=C(SCc3ccc(F)cc3)N2C1=O)NCc1cccs1` (centres undefined), the potentiation is -0.25%.

As for `CCC(=O)N1CCc2cc(CNS(=O)(=O)c3ccc(Br)s3)ccc21`, the potentiation is -0.5%.
